How the values were obtained:
[1] = molecular target: T1, Aurora kinase A (Homo sapiens) (UniProt O14965); conditions: at 1 µM;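 also: values are mean percent inhibition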
T1 sequence (whole entry): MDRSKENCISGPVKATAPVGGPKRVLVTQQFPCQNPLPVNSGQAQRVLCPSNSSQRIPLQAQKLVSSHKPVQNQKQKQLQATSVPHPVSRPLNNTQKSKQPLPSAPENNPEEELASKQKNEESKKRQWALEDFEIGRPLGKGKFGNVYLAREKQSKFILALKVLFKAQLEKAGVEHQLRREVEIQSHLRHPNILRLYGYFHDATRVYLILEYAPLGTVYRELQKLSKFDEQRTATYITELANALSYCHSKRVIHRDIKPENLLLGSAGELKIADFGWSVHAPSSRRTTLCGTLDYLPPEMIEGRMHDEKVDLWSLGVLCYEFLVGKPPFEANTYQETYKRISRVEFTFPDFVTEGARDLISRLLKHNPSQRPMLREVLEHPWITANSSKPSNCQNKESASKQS

[2] = molecular target: Aurora kinase B (Homo sapiens) (UniProt Q96GD4); conditions: at 0.1 µM
Aurora kinase B (Homo sapiens), sequence (Q96GD4 whole entry): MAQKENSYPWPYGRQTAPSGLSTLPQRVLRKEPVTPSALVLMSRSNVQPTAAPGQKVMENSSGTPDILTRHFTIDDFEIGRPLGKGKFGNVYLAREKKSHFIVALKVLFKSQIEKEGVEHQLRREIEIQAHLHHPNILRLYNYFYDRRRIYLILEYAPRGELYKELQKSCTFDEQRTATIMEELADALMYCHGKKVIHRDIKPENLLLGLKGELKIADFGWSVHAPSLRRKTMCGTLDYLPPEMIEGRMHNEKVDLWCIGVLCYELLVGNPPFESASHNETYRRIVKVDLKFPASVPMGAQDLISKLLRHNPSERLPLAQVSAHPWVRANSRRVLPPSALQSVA

[3] = molecular target: Aurora kinase B (Homo sapiens) (UniProt Q96GD4); conditions: at 1 µM
[4] = molecular target: T2, Aurora kinase C (Homo sapiens) (UniProt Q9UQB9); conditions: at 0.1 µM
T2 sequence (whole entry): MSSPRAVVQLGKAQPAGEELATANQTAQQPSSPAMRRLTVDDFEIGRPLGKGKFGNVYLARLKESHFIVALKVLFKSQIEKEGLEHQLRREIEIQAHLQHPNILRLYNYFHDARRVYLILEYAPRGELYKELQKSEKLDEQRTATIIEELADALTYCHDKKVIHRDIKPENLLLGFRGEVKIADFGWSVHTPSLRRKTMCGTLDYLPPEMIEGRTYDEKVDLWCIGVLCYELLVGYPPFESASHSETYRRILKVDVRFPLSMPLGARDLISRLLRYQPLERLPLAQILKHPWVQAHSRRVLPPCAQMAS

[5] = molecular target: T2, Aurora kinase C (Homo sapiens); conditions: at 1 µM
[6] = molecular target: Serine/threonine-protein kinase 10 (Homo sapiens) (UniProt O94804); conditions: at 0.1 µM
Serine/threonine-protein kinase 10 (Homo sapiens), sequence (O94804 whole entry, looked up): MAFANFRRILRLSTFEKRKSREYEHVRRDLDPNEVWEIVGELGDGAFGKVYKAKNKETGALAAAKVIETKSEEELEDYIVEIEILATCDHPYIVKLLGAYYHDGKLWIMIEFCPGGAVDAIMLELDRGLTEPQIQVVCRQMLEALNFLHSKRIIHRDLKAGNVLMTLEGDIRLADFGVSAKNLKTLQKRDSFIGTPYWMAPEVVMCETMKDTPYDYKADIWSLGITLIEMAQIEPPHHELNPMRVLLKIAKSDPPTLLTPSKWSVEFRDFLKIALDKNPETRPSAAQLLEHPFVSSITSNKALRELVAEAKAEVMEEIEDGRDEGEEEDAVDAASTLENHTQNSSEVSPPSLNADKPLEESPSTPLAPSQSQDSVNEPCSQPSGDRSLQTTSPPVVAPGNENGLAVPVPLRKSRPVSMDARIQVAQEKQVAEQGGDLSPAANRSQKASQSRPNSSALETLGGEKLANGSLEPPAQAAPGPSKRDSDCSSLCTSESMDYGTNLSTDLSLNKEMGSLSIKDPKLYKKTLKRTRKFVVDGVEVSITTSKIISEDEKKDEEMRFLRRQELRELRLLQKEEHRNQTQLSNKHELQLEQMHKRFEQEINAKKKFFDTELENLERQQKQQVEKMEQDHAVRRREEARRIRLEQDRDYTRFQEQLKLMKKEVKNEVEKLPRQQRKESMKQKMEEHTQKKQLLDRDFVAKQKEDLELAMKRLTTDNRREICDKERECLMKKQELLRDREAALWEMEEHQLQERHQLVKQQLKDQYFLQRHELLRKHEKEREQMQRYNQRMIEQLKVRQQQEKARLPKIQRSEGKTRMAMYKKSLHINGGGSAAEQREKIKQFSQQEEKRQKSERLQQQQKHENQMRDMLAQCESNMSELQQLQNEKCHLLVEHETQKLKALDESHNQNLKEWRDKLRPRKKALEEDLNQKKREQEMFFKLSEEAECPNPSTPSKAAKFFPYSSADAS

[7] = molecular target: Serine/threonine-protein kinase 10 (Homo sapiens) (UniProt O94804); conditions: at 1 µM
[8] = molecular target: T3, Mitogen-activated protein kinase kinase kinase kinase 2 (Homo sapiens) (UniProt Q12851); conditions: at 0.1 µM
T3 sequence (whole entry): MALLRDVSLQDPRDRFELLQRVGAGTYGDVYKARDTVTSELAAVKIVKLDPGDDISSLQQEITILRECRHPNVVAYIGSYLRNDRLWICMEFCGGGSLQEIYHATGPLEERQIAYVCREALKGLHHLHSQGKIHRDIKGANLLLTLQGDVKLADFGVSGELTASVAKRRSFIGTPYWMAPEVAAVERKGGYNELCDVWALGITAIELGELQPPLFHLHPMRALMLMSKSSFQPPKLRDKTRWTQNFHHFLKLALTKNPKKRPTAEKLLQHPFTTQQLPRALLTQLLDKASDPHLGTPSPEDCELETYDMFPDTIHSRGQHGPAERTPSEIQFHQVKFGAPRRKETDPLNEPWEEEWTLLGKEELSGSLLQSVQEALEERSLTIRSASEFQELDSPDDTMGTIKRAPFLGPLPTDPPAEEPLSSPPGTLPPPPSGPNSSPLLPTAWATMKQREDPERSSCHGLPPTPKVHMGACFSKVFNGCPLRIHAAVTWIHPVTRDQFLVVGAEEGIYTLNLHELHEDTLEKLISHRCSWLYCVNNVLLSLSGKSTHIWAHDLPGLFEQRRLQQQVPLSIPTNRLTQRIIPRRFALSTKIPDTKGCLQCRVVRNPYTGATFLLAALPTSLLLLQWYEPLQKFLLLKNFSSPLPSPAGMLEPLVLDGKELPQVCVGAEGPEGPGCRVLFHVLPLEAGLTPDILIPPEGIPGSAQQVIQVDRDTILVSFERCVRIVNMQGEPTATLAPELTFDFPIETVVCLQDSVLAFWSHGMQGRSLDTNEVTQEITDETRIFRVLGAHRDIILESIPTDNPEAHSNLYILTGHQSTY

[9] = molecular target: T3, Mitogen-activated protein kinase kinase kinase kinase 2 (Homo sapiens); conditions: at 1 µM
[10] = molecular target: Mitogen-activated protein kinase kinase kinase kinase 4 (Homo sapiens) (UniProt O95819); conditions: at 0.1 µM
Mitogen-activated protein kinase kinase kinase kinase 4 (Homo sapiens), sequence (O95819 2-1239 limits assumed): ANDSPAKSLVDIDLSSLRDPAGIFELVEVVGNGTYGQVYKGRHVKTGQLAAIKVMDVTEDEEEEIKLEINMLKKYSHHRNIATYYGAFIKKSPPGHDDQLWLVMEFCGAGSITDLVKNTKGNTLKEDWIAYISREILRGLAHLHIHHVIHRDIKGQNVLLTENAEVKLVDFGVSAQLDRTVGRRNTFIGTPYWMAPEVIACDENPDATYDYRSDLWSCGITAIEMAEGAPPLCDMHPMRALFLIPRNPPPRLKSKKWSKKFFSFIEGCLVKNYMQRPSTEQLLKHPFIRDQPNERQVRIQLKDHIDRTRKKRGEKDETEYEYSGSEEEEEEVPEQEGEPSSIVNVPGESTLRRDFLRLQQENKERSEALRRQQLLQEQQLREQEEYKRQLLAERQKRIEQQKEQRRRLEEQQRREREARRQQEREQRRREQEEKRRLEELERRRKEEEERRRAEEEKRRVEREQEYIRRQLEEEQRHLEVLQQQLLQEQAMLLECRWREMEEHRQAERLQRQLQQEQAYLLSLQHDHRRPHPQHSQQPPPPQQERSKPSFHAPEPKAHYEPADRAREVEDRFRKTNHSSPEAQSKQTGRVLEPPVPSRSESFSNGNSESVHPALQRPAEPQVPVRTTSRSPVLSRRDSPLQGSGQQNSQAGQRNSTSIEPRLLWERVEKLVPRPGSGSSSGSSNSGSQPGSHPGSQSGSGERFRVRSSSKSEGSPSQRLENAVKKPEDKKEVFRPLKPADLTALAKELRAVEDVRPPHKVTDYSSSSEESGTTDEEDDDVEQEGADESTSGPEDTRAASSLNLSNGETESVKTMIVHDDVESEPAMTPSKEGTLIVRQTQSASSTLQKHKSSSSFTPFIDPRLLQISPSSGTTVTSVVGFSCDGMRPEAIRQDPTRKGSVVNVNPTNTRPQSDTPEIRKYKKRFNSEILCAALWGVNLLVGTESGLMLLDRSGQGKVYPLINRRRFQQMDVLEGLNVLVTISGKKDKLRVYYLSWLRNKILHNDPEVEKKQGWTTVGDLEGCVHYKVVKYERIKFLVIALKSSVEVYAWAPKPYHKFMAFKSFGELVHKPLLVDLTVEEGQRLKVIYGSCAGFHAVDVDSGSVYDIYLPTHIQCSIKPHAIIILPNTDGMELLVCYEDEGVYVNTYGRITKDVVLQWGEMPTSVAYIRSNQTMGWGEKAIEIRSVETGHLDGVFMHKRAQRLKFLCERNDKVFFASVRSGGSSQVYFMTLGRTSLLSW

[11] = molecular target: Mitogen-activated protein kinase kinase kinase kinase 4 (Homo sapiens) (UniProt O95819); conditions: at 1 µM
[12] = molecular target: Dual specificity mitogen-activated protein kinase kinase 1 (Homo sapiens) (UniProt Q02750); conditions: at 0.1 µM
Dual specificity mitogen-activated protein kinase kinase 1 (Homo sapiens), sequence (Q02750 whole entry): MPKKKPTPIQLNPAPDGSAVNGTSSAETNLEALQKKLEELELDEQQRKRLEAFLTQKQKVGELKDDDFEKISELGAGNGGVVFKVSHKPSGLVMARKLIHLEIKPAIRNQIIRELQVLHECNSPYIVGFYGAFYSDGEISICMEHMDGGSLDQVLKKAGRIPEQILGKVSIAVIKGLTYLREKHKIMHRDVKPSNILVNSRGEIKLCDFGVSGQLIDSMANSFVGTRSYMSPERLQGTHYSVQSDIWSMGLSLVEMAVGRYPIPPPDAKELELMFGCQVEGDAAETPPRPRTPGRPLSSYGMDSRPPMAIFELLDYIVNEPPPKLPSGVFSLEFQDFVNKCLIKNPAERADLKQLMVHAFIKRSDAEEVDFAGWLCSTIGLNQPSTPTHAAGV

[13] = molecular target: Dual specificity mitogen-activated protein kinase kinase 1 (Homo sapiens) (UniProt Q02750); conditions: at 1 µM
[14] = molecular target: Misshapen-like kinase 1 (Homo sapiens) (UniProt Q8N4C8); conditions: at 0.1 µM
Misshapen-like kinase 1 (Homo sapiens), sequence (Q8N4C8 whole entry, looked up): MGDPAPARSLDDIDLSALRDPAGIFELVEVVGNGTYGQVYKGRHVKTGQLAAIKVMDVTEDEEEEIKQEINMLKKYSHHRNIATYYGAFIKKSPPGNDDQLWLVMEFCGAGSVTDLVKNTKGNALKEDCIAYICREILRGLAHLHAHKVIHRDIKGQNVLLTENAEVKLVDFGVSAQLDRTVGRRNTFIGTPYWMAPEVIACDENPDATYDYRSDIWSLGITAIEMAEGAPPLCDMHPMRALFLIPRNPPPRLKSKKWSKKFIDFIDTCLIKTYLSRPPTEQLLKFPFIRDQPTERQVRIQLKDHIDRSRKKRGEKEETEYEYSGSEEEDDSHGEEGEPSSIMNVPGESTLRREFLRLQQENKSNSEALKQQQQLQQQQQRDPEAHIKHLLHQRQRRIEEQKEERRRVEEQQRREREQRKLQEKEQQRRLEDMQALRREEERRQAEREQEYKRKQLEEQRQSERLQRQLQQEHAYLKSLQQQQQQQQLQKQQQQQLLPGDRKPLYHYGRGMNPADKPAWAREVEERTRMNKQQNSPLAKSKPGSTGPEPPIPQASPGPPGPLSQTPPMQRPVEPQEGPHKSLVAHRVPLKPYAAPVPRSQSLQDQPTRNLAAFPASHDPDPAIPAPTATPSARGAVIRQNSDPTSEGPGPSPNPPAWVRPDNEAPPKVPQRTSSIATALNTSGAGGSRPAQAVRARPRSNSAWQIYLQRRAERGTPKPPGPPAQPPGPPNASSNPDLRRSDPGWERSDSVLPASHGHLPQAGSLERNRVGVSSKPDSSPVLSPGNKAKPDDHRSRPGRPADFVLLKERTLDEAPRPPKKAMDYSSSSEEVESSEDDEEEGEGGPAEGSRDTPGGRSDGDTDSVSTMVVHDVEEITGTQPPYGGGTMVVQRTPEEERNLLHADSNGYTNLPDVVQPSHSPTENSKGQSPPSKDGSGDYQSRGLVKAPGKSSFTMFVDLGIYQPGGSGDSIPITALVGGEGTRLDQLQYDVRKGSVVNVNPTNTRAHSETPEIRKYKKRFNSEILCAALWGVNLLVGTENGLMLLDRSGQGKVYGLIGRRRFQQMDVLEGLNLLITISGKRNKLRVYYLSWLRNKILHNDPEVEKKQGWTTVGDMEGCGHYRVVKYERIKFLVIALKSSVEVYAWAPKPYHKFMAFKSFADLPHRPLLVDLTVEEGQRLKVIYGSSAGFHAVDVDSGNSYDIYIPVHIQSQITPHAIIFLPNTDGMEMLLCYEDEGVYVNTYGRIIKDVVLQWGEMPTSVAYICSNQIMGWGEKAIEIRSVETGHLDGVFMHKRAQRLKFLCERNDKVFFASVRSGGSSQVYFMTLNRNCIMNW

[15] = molecular target: Misshapen-like kinase 1 (Homo sapiens) (UniProt Q8N4C8); conditions: at 1 µM
[16] = molecular target: T4, Serine/threonine-protein kinase 4 (Homo sapiens) (UniProt Q13043); conditions: at 0.1 µM
T4 sequence (whole entry): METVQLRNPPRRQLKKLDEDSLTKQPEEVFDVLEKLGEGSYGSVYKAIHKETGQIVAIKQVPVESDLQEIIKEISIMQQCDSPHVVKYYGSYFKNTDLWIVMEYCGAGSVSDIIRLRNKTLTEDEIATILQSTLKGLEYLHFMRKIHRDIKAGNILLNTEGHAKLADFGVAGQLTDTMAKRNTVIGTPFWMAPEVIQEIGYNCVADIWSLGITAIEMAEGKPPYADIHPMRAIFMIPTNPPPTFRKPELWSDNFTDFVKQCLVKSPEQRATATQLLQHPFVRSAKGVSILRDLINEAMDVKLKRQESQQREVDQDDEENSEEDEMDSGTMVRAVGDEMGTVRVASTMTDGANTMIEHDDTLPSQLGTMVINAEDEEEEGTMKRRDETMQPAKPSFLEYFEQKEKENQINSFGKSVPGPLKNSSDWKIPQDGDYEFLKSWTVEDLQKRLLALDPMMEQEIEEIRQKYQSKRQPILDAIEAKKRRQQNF

[17] = molecular target: T4, Serine/threonine-protein kinase 4 (Homo sapiens); conditions: at 1 µM
[18] = molecular target: T5, Serine/threonine-protein kinase 3 (Homo sapiens) (UniProt Q13188); conditions: at 0.1 µM
T5 sequence (whole entry): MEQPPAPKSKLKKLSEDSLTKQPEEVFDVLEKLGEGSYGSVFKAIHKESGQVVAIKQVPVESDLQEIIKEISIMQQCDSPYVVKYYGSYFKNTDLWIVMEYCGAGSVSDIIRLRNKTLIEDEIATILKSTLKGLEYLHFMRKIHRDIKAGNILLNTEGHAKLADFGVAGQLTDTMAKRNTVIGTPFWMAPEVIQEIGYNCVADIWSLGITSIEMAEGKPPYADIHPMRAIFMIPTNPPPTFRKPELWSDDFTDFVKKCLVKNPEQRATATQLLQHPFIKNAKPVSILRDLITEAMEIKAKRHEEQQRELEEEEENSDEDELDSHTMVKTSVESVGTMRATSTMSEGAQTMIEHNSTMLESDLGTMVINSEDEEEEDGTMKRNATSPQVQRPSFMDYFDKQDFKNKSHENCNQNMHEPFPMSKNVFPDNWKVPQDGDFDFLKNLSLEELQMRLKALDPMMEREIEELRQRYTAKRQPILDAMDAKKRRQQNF

[19] = molecular target: T5, Serine/threonine-protein kinase 3 (Homo sapiens); conditions: at 1 µM
[20] = molecular target: Serine/threonine-protein kinase 26 (Homo sapiens) (UniProt Q9P289); conditions: at 0.1 µM
Serine/threonine-protein kinase 26 (Homo sapiens), sequence (Q9P289 2-416 limits assumed): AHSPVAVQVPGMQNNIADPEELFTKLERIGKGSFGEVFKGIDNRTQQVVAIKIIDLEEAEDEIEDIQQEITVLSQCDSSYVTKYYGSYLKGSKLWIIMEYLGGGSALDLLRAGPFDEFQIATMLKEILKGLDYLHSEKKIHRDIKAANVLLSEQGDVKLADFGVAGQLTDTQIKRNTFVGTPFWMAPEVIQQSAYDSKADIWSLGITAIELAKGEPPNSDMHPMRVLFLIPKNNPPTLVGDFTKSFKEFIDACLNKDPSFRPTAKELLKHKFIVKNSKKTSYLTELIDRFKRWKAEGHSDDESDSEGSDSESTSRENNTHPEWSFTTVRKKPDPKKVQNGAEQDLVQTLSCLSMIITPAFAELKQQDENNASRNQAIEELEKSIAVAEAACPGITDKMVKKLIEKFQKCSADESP

| SMILES | inhibition [1] [%] | inhibition [2] [%] | inhibition [3] [%] | inhibition [4] [%] | inhibition [5] [%] | inhibition [6] [%] | inhibition [7] [%] | inhibition [8] [%] | inhibition [9] [%] | inhibition [10] [%] | inhibition [11] [%] | inhibition [12] [%] | inhibition [13] [%] | inhibition [14] [%] | inhibition [15] [%] | inhibition [16] [%] | inhibition [17] [%] | inhibition [18] [%] | inhibition [19] [%] | inhibition [20] [%] |
| --- | --- | --- | --- | --- | --- | --- | --- | --- | --- | --- | --- | --- | --- | --- | --- | --- | --- | --- | --- | --- |
| COC(=O)Nc1nc2cc(Oc3ccc(NC(=O)Nc4cccc(C(=O)O)c4)cc3)ccc2[nH]1 | 12.8 | -1.26 | 9.37 | 0.03 | 37.7 | 0.65 | 7.1 | 0.68 | 1.11 | 0.99 | 5.9 | 0.36 | 0.97 | 1.59 | 4.38 | 7.79 | 11.2 | 7.55 | 10.9 | 1.75 |
| NS(=O)(=O)c1cccc(-c2ccc3c(NC(=O)C4CC4)n[nH]c3c2)c1 | 14.4 | 1.82 | 1.24 | -1.44 | 2.43 | 1.33 | 7.09 | 2.11 | 7.37 | 1.63 | 10 | -1.43 | 2.83 | 1.11 | 8.09 | -3.97 | -4.72 | -3.79 | -2.35 | 0 |
| COc1cc2ncn(-c3cc(O[C@H](C)c4ccccc4Cl)c(C(N)=O)s3)c2cc1OC | 30.1 | 8.7 | 37.9 | 4.62 | 50.7 | 99.3 | 88 | 13.6 | 47.4 | 4.5 | 18.6 | 4.68 | 4.4 | 5.71 | 16.9 | 40.3 | 77 | 34.7 | 73.8 | -3.36 |
| Cc1nn(C)c2cc(N(C)c3ccnc(Nc4cccc(S(N)(=O)=O)c4)n3)ccc12 | 89.8 | 7.86 | 47.5 | 13.3 | 93 | 13.3 | 51.4 | 7.42 | 30.9 | 53.7 | 84.1 | 3.83 | 4.09 | 44.2 | 83.8 | 1.85 | 3.69 | 1.21 | 3.34 | -0.82 |
| Nc1nc(-c2ccccn2)c(-c2ccc3ncccc3n2)s1 | 9.43 | 1.61 | 8.29 | 2.42 | – | 2.91 | 5.82 | 0.08 | 2.92 | 5.35 | 9.69 | 2.95 | 2.78 | 5.37 | 7.86 | 5.62 | 6.85 | 5.79 | 6.4 | -2.14 |
| COc1cc2ncn(-c3cc(OCc4ccccc4C(F)(F)F)c(C(N)=O)s3)c2cc1OC | 13.7 | 3.06 | 26.6 | 4.2 | 35.9 | 76 | 88.3 | 4.53 | 18.1 | 5.97 | 30.1 | 2.39 | 2.9 | 7.46 | 25.5 | 14.3 | 55.5 | 15.2 | 52.8 | -4.21 |
| O=C1NC(=O)C(N2CCc3ccccc32)=C1c1ccc(Cl)cc1 | 15.5 | 5.02 | 13.8 | 3.07 | 15.9 | 7.48 | 8.68 | 1.87 | 6.3 | 4.26 | 9.97 | 5.02 | 5.22 | 5.14 | 10.3 | 6.36 | 7.67 | 6.26 | 7.91 | -1.31 |
| O=C1NC(=O)C(c2ccccc2Cl)=C1Nc1cccc(O)c1 | 11.6 | 2.88 | 7.74 | 1.84 | 7.14 | 8.75 | 49.3 | 1.12 | 2.09 | 3.71 | 6.87 | 1.44 | 1.89 | 3.8 | 5.96 | 7.3 | 27.2 | 7.12 | 22.5 | -0.62 |
| Nc1nc(-c2ccc3c(c2)C(=Cc2cc(Br)c(O)c(Br)c2)C(=O)N3)cs1 | 29.2 | 1.57 | 6.47 | -0.77 | 9.45 | 2.74 | 6.29 | 1.39 | 5.61 | 24.6 | 75.3 | -1.03 | -1.25 | 10.2 | 56.9 | -2.22 | 9.55 | -2.3 | 12.2 | 0.73 |
| Fc1cccc(COc2ccc(Nc3ncnc4sc(-c5cccs5)cc34)cc2Cl)c1 | 2.05 | 1.14 | 6.42 | 1.7 | 7.89 | 2.84 | 4.63 | -0.64 | 1.65 | 1.29 | 6.34 | 2.3 | 4 | 1.45 | 2.51 | 0.07 | 0.3 | -1.67 | -0.19 | -0.02 |
| CN(C)c1cc2c(Nc3ccc4nc(Cc5ccccc5)[nH]c4c3)ncnc2cn1 | 11.5 | 6.09 | 27.4 | 5.94 | 40.3 | 6.78 | 14.4 | 1.35 | 2.07 | 7.88 | 9.42 | 6.17 | 5.42 | 8.81 | 9.2 | 4.35 | 3.57 | 4.95 | 2.18 | -1.17 |
| COc1cc2ncn(-c3cc(OCc4ccccc4Cl)c(C(N)=O)s3)c2cc1OC | 23.5 | 4.78 | 29.9 | 2.35 | 40.5 | 67.3 | 99 | 7 | 30.8 | 13.9 | 56.6 | 2.14 | 2.16 | 10.9 | 51 | 7.11 | 46.2 | 6.18 | 42.4 | 0.45 |
| N#Cc1c(NC(=O)c2cccc3ccccc23)sc2c1CCCC2 | 5.29 | 1.03 | 3.57 | 1.03 | 2.63 | 3.84 | 5.96 | 1.92 | 4.41 | 3.89 | 13.8 | 3.76 | 3.46 | 5.15 | 11.1 | 3.4 | 4.3 | 2.39 | 3.8 | -1.1 |
| Cc1ccc(NC(=O)c2ccnc(N3CCCC3)c2)cc1-c1ccc(C(=O)NCC2CC2)cc1 | 4.67 | 1.95 | 6.5 | -0.41 | 7.12 | 3.49 | 7.84 | 3.82 | 13.5 | 10 | 10.9 | 5.95 | 5.8 | 11.6 | 10.5 | 8.79 | 9.83 | 9.39 | 9.53 | 4.41 |
